A short description of the test: JC-1 mitochondrial signal, unstimulated HepG2 cells – cell-based, JC-1 fluorescence, 24 h, 100 nL compound, profiling panel (AID 1167). Note: test concentration not given here. The settings on record: HepG2 mitochondrial potential, higher = more signal.
For `O=C(CS)NCCCCCNC(=O)[C@@H]1C[C@@H]2C(=O)NCC(=O)N2[C@@H]1c1cccc(OCCO)c1`, the z-score was determined as 1.85. `O=C(CS)NCCCCCNC(=O)[C@H]1C[C@H]2C(=O)NCC(=O)N2[C@H]1c1cccc(OCCO)c1`: the z-score is -0.342. As for `CN(C)CCCCNC(=O)[C@@H]1C[C@@H]2C(=O)N[C@@H](CCCCN)C(=O)N2[C@@H]1c1ccc(O)cc1`, the z-score is -1.58. With `COc1ccc(CCNC(=O)[C@@]2(C)c3ccccc3C(=O)N(c3ccc(C)cn3)[C@H]2c2ccc(CO)cc2)cc1`, the z-score is -0.429. Consider `O=C(NCCN1CCOCC1)[C@@H]1c2ccccc2C(=O)N(Cc2cc(C(F)(F)F)cc(C(F)(F)F)c2)[C@H]1c1ccc(CO)cc1`, for which the z-score amounted to 2.85. In the case of `O=C(NCc1ccccc1)[C@@H]1c2ccccc2C(=O)N(C2Cc3ccccc3C2)[C@H]1c1ccc(CO)cc1`, the z-score came out at 1.52. Turning to `COCCOC(=O)N1C(=O)[C@@]2(c3cc(C#CC4(O)CCCCCC4)ccc31)[C@H](C(=O)Nc1nc3ccccc3s1)[C@H]1C(=O)O[C@H](c3ccccc3)[C@H](c3ccccc3)N1[C@@H]2c1ccccc1OCCO`, the z-score is -3.05. In turn, `CC1CC/C=C\[C@H]2OC34C=CCN(c5ccc6ccccc6c5)C(=O)[C@H]3N(CCO)C(=O)[C@@H]4C2C(=O)O1` (stereo not given in full) showed a z-score of -0.438.

As to `O=C1O[C@@H](c2ccccc2)[C@@H](c2ccccc2)N2[C@@H](c3ccc(OCCO)cc3)[C@]3(C(=O)Nc4ccc(C#CCCO)cc43)[C@@H](C(=O)NC[C@H](O)c3ccccc3)[C@H]12`, the z-score was -0.821. `O=C1OCCC/C=C\[C@H]2OC34C=CCN(c5ccc6ccccc6c5)C(=O)[C@H]3N(CCCCCO)C(=O)[C@@H]4C12` (stereo not given in full) displayed a z-score of 0.337. For `CC(C)CNC(=O)[C@@]1(Cc2ccccc2I)c2ccccc2C(=O)N(Cc2ccccc2C(F)(F)F)[C@H]1c1ccc(CO)cc1`, the z-score came to 0.081. Molecule `C#CCOc1ccc(C[C@@H](C(=O)OC)N(CC#C)[C@@H](/C=C/C2CC2)[C@H](O)Cc2ccccc2)cc1` had a z-score of -1.15. Turning to `CCOC(=O)[C@H]1C/C=C/C[C@H](C(=O)OCC)C(=O)O[C@H]2[C@@H](OC)O[C@H](CO)[C@@H](OC(=O)c3ccc(Br)cc3)[C@@H]2OC1=O`, the z-score was -0.971. Molecule `O=C1[C@@]23C=C(Br)[C@H](C[C@@H]2COC3)[C@]12CO2` displayed a z-score of -2.21. As for `O=C1NC(=O)C2C1C=CC(C(O)c1ccc(-c3ccccc3)s1)N2Nc1ccc(Cl)cc1Cl` (stereo not given), the z-score is -2.92. The molecule `C=C(C(=O)CC[C@H](OC(C)=O)c1ccccc1OCCO)C(C)C` showed a z-score of -0.892.

Molecule `O=C1C2C=CC(C(O)COCc3ccccc3)N(Nc3ccc([N+](=O)[O-])cc3)C2C(=O)N1c1ccccc1` (stereo not given) came in with a z-score of -1.26. The molecule `COCC(=C=CC[C@H](O)c1cccc(OCCO)c1)CCO` gave a z-score of -0.206. The molecule `NCCCCCCNC(=O)[C@H]1C[C@H]2C(=O)N[C@@H](Cc3ccccc3)C(=O)N2[C@H]1c1cccc(OCCO)c1` had a z-score of -0.215. Next, `CCCCCN1CC=CC23O[C@@H]4C=CCOC(=O)[C@@H]4[C@H]2C(=O)N(C(C)CO)[C@@H]3C1=O` (stereo not given in full): -0.714; `CC(c1ccccc1)C(O)C1C=CC2C(=O)N(C)C(=O)C2N1NC(=O)OC(C)(C)C` (stereo not given): -0.741; `COCCCNC(=O)[C@@H]1c2ccccc2C(=O)N(Cc2ccccc2)[C@H]1c1ccc(CO)cc1`: 1.1. The molecule `COCCOC(=O)N1C(=O)[C@@]2(c3cc(C#CCCO)ccc31)[C@H](c1ccc(OCCO)cc1)N1[C@H](c3ccccc3)[C@H](c3ccccc3)OC(=O)[C@H]1[C@@H]2C(N)=O` returned a z-score of -0.72. `COc1ccc(C(=O)Nc2ccc(CN3C(=O)[C@]4(O[C@H](CC(=O)N5CCC[C@H]5CO)[C@@H]([Si](C)(C)c5ccc(OC)cc5)[C@@H]4C)c4ccccc43)cc2)cc1`: the z-score was -2.48. For `C=CC[C@]1(C(N)=O)COC(c2ccc(OCCCO)cc2)=N1`, the z-score stood at 0.16. For the molecule `COC(=O)[C@@]1(Cc2ccccc2)[C@H]2c3cc(C(=O)N(C)C)n(CCc4c[nH]c5ccc(O)cc45)c3C[C@H]2CN1C(=O)c1ccccc1`, the z-score is -1.3.

In turn, `COc1ccc(C#Cc2ccc3c(c2)[C@]2(C(=O)N3)[C@H](c3ccc(O)cc3)N3[C@H](c4ccccc4)[C@H](c4ccccc4)OC(=O)[C@H]3[C@@H]2C(=O)N2CCc3cc(OC)c(OC)cc3C2)cc1` yielded a z-score of -0.458.

`O=C1OCCC=C[C@H]2OC34C=CCN(Cn5nnc6ccccc65)C(=O)[C@H]3N(CCO)C(=O)[C@@H]4C12` (stereo not given in full) returned a z-score of -0.298. Molecule `CC(C)Cc1ccc(CN2CC[C@@H](N)C2)cc1` returned a z-score of 2.5.

Consider `C[N+](C)(C)CCCCCCNC(=O)[C@H]1C[C@H]2C(=O)N[C@@H](Cc3ccccc3)C(=O)N2[C@H]1c1cccc(OCCO)c1`, for which the z-score was -1.25. For `CO[C@H]1O[C@H](CO)[C@@H](OC(=O)Nc2ccc(Oc3ccccc3)cc2)[C@H](OC(=O)Nc2ccc3c(c2)OCO3)[C@@H]1OC(=O)Nc1ccc2c(c1)OCO2`, the z-score is -0.594.

In turn, `C=C(CCCC)/C(=C/C[C@@H](OC(C)=O)c1ccccc1OCCO)c1cc(C(=O)OC)ccc1OC` yielded a z-score of 1.75. As to `C=CCC(OC(C)=O)[C@@H]1[C@@H](N(Cc2cc3ccccc3o2)C(=O)Cc2ccc(OC)cc2)c2cc(OCCCO)ccc2N1C(=O)c1ccc2ccccc2c1` (stereo not given in full), the z-score was 1.4. In turn, `O=C1C2C=CC(C(O)c3c(F)cccc3Cl)N(Nc3ccccc3F)C2C(=O)N1c1ccccc1` (stereo not given) showed a z-score of -1.03.

The molecule `CN(C)C(=O)[C@]1(Cc2ccccc2)N=C(c2ccc(OCCCO)cc2)O[C@@H]1c1ccccc1N=[N+]=[N-]` displayed a z-score of 1.43.

(Values after PubChem BioAssay.)
